An excerpt weighted towards active compounds, which were near 18% of everything screened.
VP16 counter: counter-screen for ROR gamma inhibitors: Gal4-VP16 reporter | AID 2546 | Drosophila S2 Gal4-VP16 UAS-luciferase, luminescence, 20 h | Potency, µM (titrated, usually from 53.6 µM), inactives show top-dose activity, negative = inhibition, hits mostly inhibitors | 310,000 compounds, 3.5% hits;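 also: Gal4-VP16 expression switched on by copper sulfate through the metallothionein promoter; potency is read from the fitted curve at half-maximal effect; nearly all actives have a fitted effect of over 50% in size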
DT40 TDP1 no CPT: qHTS for Inhibitors of human tyrosyl-DNA phosphodiesterase 1 (TDP1): qHTS in cells in absence of CPT; DT40 Tdp1-/- hTDP1 cells, no CPT, ATP luminescence, 48 h; Potency, µM (titrated, usually from 46.2 µM), inactives show at the highest dose activity change, negative = growth inhibition, hits mostly inhibitors; 420,000 compounds, 15% hits; also: potency is read from the fitted curve at half-maximal effect; nearly all actives have a fitted effect of over 55% in size
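Readout: luminescence from CellTiter-Glo after 30 min in the dark at RT. Cells: DT40 Tdp1-/- with stable hTDP1, 400/well. Exposure: compounds alone, ≥48 hr, 37 °C.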
DT40 TDP1 CPT: DT40-hTDP1 cell growth loss with CPT | Potency, µM (doses to about 46.2 µM), for the others: top-dose activity change, negative = growth inhibition, hits mostly inhibitors | chicken DT40 Tdp1-/-;hTDP1 cells + 20 nM CPT, ATP luminescence, 48 h | 420,000 compounds, 12% hits; also: potency is read from the fitted curve at half-maximal effect; nearly all actives have a fitted effect of over 55% in size
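Chicken DT40 Tdp1-/- cells complemented with human TDP1, 400 cells/well, exposed to compounds plus 20 nM camptothecin for at least 48 h at 37 C; viability read as ATP content by CellTiter-Glo luminescence.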
IL1B secr inh: inhibitors of inflammasome signaling (IL-1 beta secretion). 360,000 compounds, 4.7% hits. activity change, % at 57.5 µM. THP-1 LPS/ATP IL-1B secretion, AlphaLISA, 16 h; stronger effect = lower value; in the data active = activity change below about -50%; inconclusive = mostly about -30% to -49%
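Secreted IL-1B measured by AlphaLISA bead assay after 16 h compound exposure of THP-1 cells; compounds (final up to 57.5 uM) added 1 h before LPS (250 ng/mL) and ATP (1.25 mM) stimulation; lower signal means less secretion.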
RORgamma inh: ROR gamma (mouse) transcription inhibition | 310,000 compounds, 5.4% hits | P51450 | AID 2551 | Potency, µM (doses to about 53.6 µM), inactives show at the top dose activity change, negative = inhibition, actives largely listed as inhibitors | Drosophila S2 Gal4-RORgamma UAS-luciferase reporter, 20 h; also: potency is read from the fitted curve at half-maximal effect; nearly all actives have a fitted effect of over 60% in size
Target sequence (P51450 whole entry, looked up, the tested form may be a part): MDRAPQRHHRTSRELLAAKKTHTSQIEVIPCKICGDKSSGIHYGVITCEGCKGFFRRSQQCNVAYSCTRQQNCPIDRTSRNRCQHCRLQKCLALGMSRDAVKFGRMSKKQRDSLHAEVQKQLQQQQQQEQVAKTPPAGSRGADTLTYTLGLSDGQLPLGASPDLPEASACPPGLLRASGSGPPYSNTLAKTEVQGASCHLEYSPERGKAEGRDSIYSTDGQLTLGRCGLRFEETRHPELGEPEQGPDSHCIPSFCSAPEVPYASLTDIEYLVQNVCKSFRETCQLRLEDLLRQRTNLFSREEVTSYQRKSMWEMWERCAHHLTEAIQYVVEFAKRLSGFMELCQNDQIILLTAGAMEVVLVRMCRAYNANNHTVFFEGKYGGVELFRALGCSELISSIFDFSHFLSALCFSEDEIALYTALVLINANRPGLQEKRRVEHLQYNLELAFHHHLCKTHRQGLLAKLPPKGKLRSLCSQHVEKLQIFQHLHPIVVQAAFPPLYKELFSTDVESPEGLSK
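Drosophila Schneider cells stably carrying a metallothionein-driven Gal4 DBD–ROR gamma fusion and a UAS-Photinus luciferase reporter were exposed to compound for 1 hr, then induced with copper sulfate (700 uM final) for 20 hr at ambient temperature before luminescence reading.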
LDHA block: blocks human lactate dehydrogenase A. P00338. purified LDHA, NADH/diaphorase-resazurin fluorescence; stronger effect = lower value. activity change, % (values are at about 110 or 230 µM). 480,000 compounds, 0.15% hits; in the data active = activity change below about -30%; inconclusive = mostly about -25% to -30%;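 also: plate controls were DMSO wells for no effect and wells without enzyme for full effect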
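LDH5 2 nM; NADH 0.06 mM, pyruvate 0.2 mM; 200 mM Tris pH 7.4, EDTA, Tween-20; 5 min RT. Detection: diaphorase 0.133 mg/mL + resazurin 37 µM, fluorescence ex540/em590 at 0 and 20 min; normalized to enzyme-free and DMSO wells.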
Starred values were filed as active, the others as inactive; ? = inconclusive; . = not tested or not shown. Unless noted, calls follow the shape of the dose curve; as a rule, active = well fitted curve in the direction sought with a large enough effect; inconclusive = small, poorly fitted or top-dose-only effect, or another doubt; inactive = no such curve, though single readings can be large; an effect the other way counts as inactive or inconclusive. Unless noted, % is scaled to controls: 0 for no effect and ±100 for the full control effect.

SMILES | VP16 counter | DT40 TDP1 no CPT | DT40 TDP1 CPT | IL1B secr inh | RORgamma inh | LDHA block
COc1ccc(C2CC(c3ccc(F)cc3)n3nc(NC(=O)c4ccco4)nc3N2)cc1 (stereo not drawn) | 13µM* | -4% | 0% | -5 | 7.1µM* | -4
CCOC(=O)Cn1c(=O)c2c(nc(N3CCOCC3)n2Cc2ccccc2)n(C)c1=O | . | 16µM* | ? | . | . | -3
C[N+](C)(C)C/C=C1/COCO1 | -1% | ? | 18µM* | -9 | -8% | -9
Cn1c(=O)n(Cc2nc(-c3ccccc3)no2)c(=O)c2ccccc21 | . | . | . | . | . | -1
C[C@@H]1C[C@H]2[C@@H]3C[C@H](F)C4=CC(=O)C=C[C@]4(C)[C@@]3(F)[C@@H](O)C[C@]2(C)[C@@]1(O)C(=O)COC(=O)C(C)(C)C | -9% | 23µM* | 23µM* | 0 | ? | -3
CC(C(=O)N1CCN(c2ccc(Cl)cc2)CC1)c1ncc(C(F)(F)F)cc1Cl (stereo not drawn) | -5% | 23µM* | 18µM* | ? | ? | 1
O=C(CN1C(=O)NC2(CCOc3ccccc32)C1=O)c1c[nH]c2ccccc12 (stereo not drawn) | . | . | . | . | . | -3
OC1CCCN(CC(O)COc2ccc(-c3ccccc3)cc2)C1 (stereo not drawn) | -1% | 23µM* | ? | -26 | -19% | -3
CCCn1nc(C(=O)N(CCOC)Cc2nc3ccccc3c(=O)[nH]2)c2ccccc2c1=O | . | . | . | . | . | 0
CCOC(=O)C1=C(C)N(C[C@@H]2CC[C@@H](Cc3ccc(-c4ccccc4)cc3)O2)C(=O)NC1c1cccc([N+](=O)[O-])c1 (stereo partly drawn) | . | ? | ? | 20 | . | -7
CC(=O)Nc1sc(N/N=C\c2ccccc2)nc1-c1cccs1 | 18% | ? | -27% | -17 | ? | 3
COc1ccc(NC(=O)CSc2ncccc2C(=O)OC(C)C)cc1OC | 2% | 12µM* | 12µM* | -6 | 3% | 7
COc1ccc(S(=O)(=O)c2cnc3ccc(Cl)cc3c2N2CCCCC2C)cc1 (stereo not drawn) | . | 23µM* | 16µM* | . | . | 4
COc1cccc(CN2CCCC(c3nc(-c4ccncc4)ncc3-c3ccccc3)C2)c1O (stereo not drawn) | . | 16µM* | ? | . | . | .
Cc1sc(NC(=O)CCS(=O)(=O)c2ccccc2)c(C#N)c1C | . | ? | 23µM* | -3 | . | -5
O=C(NNc1ncnc2c1cnn2-c1ccccc1)c1ccccc1 | . | ? | -19% | . | . | 2
CCOC(=O)N1CCC(NC(=O)CS(=O)Cc2nc(-c3ccc(Cl)cc3)oc2C)CC1 (stereo not drawn) | 7% | 15µM* | ? | 5 | 22% | -3
c1ccc2c(c1)NCCS2 | -4% | ? | ? | 9 | 14% | 9
Cc1ccc(-c2nnc(SCc3cccc(S(=O)(=O)N4CCOCC4)c3)n2N)cc1 | . | . | . | . | . | 2
CCC[C@@H](CN1CCC[C@H]1CN1C(N)=NC[C@@H]1Cc1ccccc1)N1C[C@@H]([C@H](C)CC)N(CCc2ccc(Cl)c(Cl)c2)C1=N | . | ? | ? | ? | . | -7
O=C(C[N+]12CN3CN(CN(C3)C1)C2)c1ccc(O)c(O)c1 | . | ? | 10µM* | . | . | 11
Cc1[nH]c2nc3ccccc3n2c(=O)c1Cc1ccccc1Cl | . | . | . | . | . | 4
Nc1nccnc1C(=O)NCCCc1ccccc1 | . | . | . | . | . | 1
Cc1cc(Cl)ccc1NC(=O)CN1C(=O)C(=O)c2ccccc21 | . | 4.1µM* | 5.8µM* | . | . | 5
CCNC(=S)NN=C1CCC(C(C)(C)C)CC1 (stereo not drawn) | 3% | 18µM* | ? | -19 | 8.9µM* | 0
SMILES | VP16 counter | DT40 TDP1 no CPT | DT40 TDP1 CPT | IL1B secr inh | RORgamma inh | LDHA block
COc1ccc(C(=O)Nc2ccc(S(=O)(=O)Nc3cc(C)nc(C)n3)cc2)c(OC)c1 | -1% | 23µM* | 21µM* | 13 | 13% | -3
N#Cc1ccc(NC(=O)COc2ccc3cc(Br)ccc3c2)cc1 | . | . | . | . | . | 12
Cc1cc2c(cc1C)CSC(c1ccccc1OC(=O)C(C)C)SC2 | 10% | 11µM* | ? | 10 | 25% | -4
O=C(O)COCC(=O)N1CCOCC1 | . | . | . | . | . | -6
CC1=C(C(=O)OCC2CCCCC2)C(c2ccc(Cl)cc2Cl)CC(=O)N1 (stereo not drawn) | . | 21µM* | ? | . | . | -5
COC(=O)[C@H]1C[C@@]2(O)CN(S(=O)(=O)c3ccc(C)cc3)C[C@@]2(OC(=O)NCc2ccco2)C[C@H]1C(=O)OC | . | -22% | -17% | -21 | . | 0
Cc1cc(Br)cc(C)c1NC(=S)NC(=O)CC(C)C | 7.9µM* | ? | ? | 51 | 4.5µM* | -4
Cc1c(Cl)ccc(S(=O)(=O)N2CCN=C2c2ccccc2)c1Cl | 3% | ? | ? | 5 | 23% | -5
CC1=Nc2cc(C(=O)NC3CCCC3)ccc2Sc2ccc(C)cc21 | . | 0.92µM* | 1.2µM* | . | . | -8
COC(=O)Nc1ccc(CNC(=O)c2ccccc2C(=O)c2ccccc2)cc1 | . | . | . | . | . | 12
CCOC(=O)C1CCCN(C(=O)c2sc3nc(C)nc(N(CC)CC)c3c2C)C1 (stereo not drawn) | 14% | ? | 23µM* | 0 | ? | -5
Nc1[nH]nc2ncc3cc4ccccc4nc3c12 | -6% | 9.2µM* | 18µM* | -95* | -23% | 8
Cn1c(-c2cccc([N+](=O)[O-])c2)[n+](C)c2ccccc21 | 5% | 3.3µM* | 7.3µM* | 54 | -11% | 0
Cn1ccnc1C(NC(=O)COc1ccccc1F)c1ccccc1 (stereo not drawn) | . | . | . | . | . | -13
COC(=O)c1ccc(COc2ccc3c(=O)c(-c4ccccc4OC)c(C)oc3c2)cc1 | . | . | . | . | . | 1
COCCn1cnc2c1c(=O)n(CC(=O)Nc1c(C)cc(C)cc1C)c(=O)n2CC(C)C | . | . | . | . | . | 3
COc1ccccc1N(CC(=O)N/N=C/c1ccc(OCC(=O)NCc2ccco2)cc1)S(=O)(=O)c1ccc(C)cc1 | -13% | 13µM* | ? | -13 | 17% | -6

Screens (PubChem BioAssay)
